# This is a sample that favours compounds with a hit; in the whole collection about 10% have one here.
# ALDH1A1 block = blocks purified human ALDH1A1 activity | Potency, µM (doses to about 75.3 µM), without a hit: at the top dose activity, negative = inhibition, hits mostly inhibitors | hit rate 7.3% among 220,000 | Purified ALDH1A1, NADH fluorescence, propionaldehyde substrate | AID 1030; active means well fitted inhibition curve with a large enough effect, not every such curve was filed as active; inconclusive means small, poorly fitted or top-dose-only effect, or another doubt; inactive means no such curve, though single readings can be large or run the other way;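 further: potency means the concentration at half of the fitted maximal effect; plate controls were no enzyme wells and a reference inhibitor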
# GLA inh pH 4.5 = alpha-galactosidase A (human) inhibition, pH 4.5 | P06280 | purified enzyme, 4-MU-alpha-Gal fluorescence, pH 4.5 | activity change, negative = inhibition, % at 105 µM | 230,000 tested, under 10 active;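 further: 0% = full activity with enzyme and -100% = basal without enzyme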
# HPGD block = blocks human HPGD enzyme activity; P15428; purified HPGD, NADH fluorescence kinetic, PGE2 substrate; Potency, µM, for inactives: at the highest dose activity change, negative = inhibition, usual class: inhibitors; hit rate 4.3% among 150,000; AID 894; active means well fitted inhibition curve with a large enough effect, not every such curve was filed as active; inconclusive means small, poorly fitted or top-dose-only effect, or another doubt; inactive means no such curve, though single readings can be large or run the other way; further: potency means the concentration at half of the fitted maximal effect
# Target sequence (P15428 whole entry, looked up): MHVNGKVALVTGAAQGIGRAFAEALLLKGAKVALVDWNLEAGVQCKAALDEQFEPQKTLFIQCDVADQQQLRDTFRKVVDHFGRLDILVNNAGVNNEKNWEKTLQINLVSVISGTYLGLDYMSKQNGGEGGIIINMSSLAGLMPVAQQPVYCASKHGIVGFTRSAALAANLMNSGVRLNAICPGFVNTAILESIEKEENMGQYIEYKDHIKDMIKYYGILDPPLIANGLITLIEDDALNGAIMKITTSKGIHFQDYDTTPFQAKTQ
#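 NADH formation kinetics: reaction with 30 uM PGE2 and 1 mM NAD+ (final), 20 nM enzyme, Tris-HCl pH 8 with Tween 20, after 15 min compound preincubation at room temperature. Fluorescence change, last versus first of five reads.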
# GLA spleen mod = inhibitors or activators of human alpha-galactosidase in spleen homogenate | P06280 | human spleen homogenate, 4MU-alpha-Gal fluorescence, 40 min | Potency, µM (titrated, usually from 80 µM), without a hit: at the top dose activity change, negative = inhibition, usual class: inhibitors | hit rate 0.008% among 240,000 | AID 2107;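 further: potency means the concentration at half of the fitted maximal effect; 0% = enzyme with vehicle and -100% = no enzyme basal signal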
# Target sequence (P06280 32-429 limits assumed): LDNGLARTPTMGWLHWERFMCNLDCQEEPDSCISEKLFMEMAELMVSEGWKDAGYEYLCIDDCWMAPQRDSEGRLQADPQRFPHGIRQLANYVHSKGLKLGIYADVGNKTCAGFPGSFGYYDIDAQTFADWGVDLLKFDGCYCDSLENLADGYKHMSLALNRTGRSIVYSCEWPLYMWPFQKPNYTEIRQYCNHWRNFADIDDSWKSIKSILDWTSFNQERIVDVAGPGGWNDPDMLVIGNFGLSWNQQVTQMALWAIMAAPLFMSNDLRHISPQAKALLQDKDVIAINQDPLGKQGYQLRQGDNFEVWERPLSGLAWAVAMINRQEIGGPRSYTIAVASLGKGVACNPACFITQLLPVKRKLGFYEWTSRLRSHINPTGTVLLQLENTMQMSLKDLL
#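 qHTS titration in buffer at pH 5.0. Alpha-galactosidase activity in spleen homogenate was measured via 4-methylumbelliferone release from 1 mM fluorogenic substrate after 40 min at 37C and a pH 10 stop. AC50 came from Hill fits of control-normalized data.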
# PNC assembly inh = inhibitors of perinucleolar compartment assembly | PC3M PTB-GFP, PNC prevalence imaging, 16 h; active compounds read low | hit rate 3.1% among 140,000 | activity change (PNC), negative = inhibition, % at 10 µM;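 active means readout at or below -70, meaning at least 70% loss of cells showing the perinucleolar compartment, a nuclear body marking cancer cells; inconclusive means readout between -30 and a set limit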;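 further: plate controls were DMSO wells for no effect and camptothecin positive control wells for full effect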
#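 Compounds are pinned in duplicate onto adhered PC3M cells stably expressing GFP-tagged PTB and incubated 16 h at 37 C. Cells are then fixed, nuclei stained with Hoechst, and PNC-positive cells counted.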
# 12-hLO inh = blocks human 12-lipoxygenase activity. AID 1452. hit rate 0.12% among 150,000. purified 12-hLO, xylenol orange hydroperoxide absorbance. Potency, µM (highest dose often 57.1 µM), for the others: at the top dose activity change, negative = inhibition, actives largely listed as inhibitors; further: potency means the concentration at half of the fitted maximal effect; nearly all actives have a fitted effect of over 55% in size
#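 150 nM 12hLO, 25 mM Hepes pH 7.0 + 0.01% Triton X-100; cpd preinc 15 min RT; 40 uM arachidonic acid, 30 min RT; Fe-XO 30 min; A573/A405 ratio as read-out.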
# The depositor's hits bear a star; ? = inconclusive; / = not tested or not shown; [ ] = another dose, or the depositor's remark. Unless noted, the call rests on the fitted dose curve; in most records, active means well fitted curve in the direction sought with a large enough effect; inconclusive means small, poorly fitted or top-dose-only effect, or another doubt; inactive means no such curve, though single readings can be large; an effect the other way counts as inactive or inconclusive. Unless noted, on the % scale 0 is the no-effect control and ±100 the full control effect.
SMILES,ALDH1A1 block,GLA inh pH 4.5,HPGD block,GLA spleen mod,PNC assembly inh,12-hLO inh
CC(=O)OC[C@@H]1O[C@H](CCO/N=C(\C)CCN2CCc3nc(-c4ccccc4)c(-c4ccccc4)cc3C2)C=C[C@@H]1OC(C)=O,-6%[13.5 µM],/,/,9%[17.5 µM],/,/
Cc1ccc(C)c(OCCn2cc(/C=C(\C#N)C(=O)NCc3ccco3)c3ccccc32)c1,30%,-6,18%,-1%,-86*,0%
O=C(CSC1=NC(=O)C(c2ccccc2)C(=O)N1)Nc1ccccc1Cl (configuration not stated),20µM*,9,-9%,6%,?,-1%
O=C(O)c1cccc(N2C(=O)/C(=C/c3ccc(SCc4ccc(Cl)cc4)o3)SC2=S)c1,25µM*,-16,/,2%,/,/
COc1ccc(OCC(=O)NC(=S)N2CCCc3ccccc32)cc1,8.9µM*,-2,-16%,-14%,?,6%
C=CCn1cnc2c(c1=O)c1nc3ccccc3nc1n2/N=C/c1cccc(OC)c1,11µM*,-2,-21%,-14%,8,-5%
CCOc1ccc(NC(=O)C(c2ccccn2)N(C(=O)CCl)c2ccc(OCC)cc2)cc1 (configuration not stated),8.9µM*,2,-13%,-7%,-18,-6%
Cc1ccc(C)c(Cn2nnc3c(=O)[nH]c(C4CCN(C(=O)c5cccs5)CC4)nc32)c1,-15%,1,0.56µM*,-14%,22,0%
Cc1ccc(C(C(=O)NCc2ccccc2)N(C(=O)c2csnn2)c2cccc3ccccc23)o1 (configuration not stated),?,-12,-12%,-12%,19,-15%
COC(=O)c1c(-c2ccc(C)cc2)csc1NC(=S)NC(=O)c1cc(OC)cc(OC)c1,20µM*,10,-13%,-5%,-8,3%
Cc1nnc(N2C(=O)C(O)=C(C(=O)c3ccco3)C2c2ccc(F)cc2)s1 (configuration not stated),-9%,-7,-7%,0%,-13,15%
CC(=O)N1CCN(Cc2nc3cc(NC(=O)NC4CCCCC4)ccc3n2C)CC1,-3%,-11,/,-3%,/,/
FC(F)(F)c1ccc(Cl)c(N/N=C/c2ccc(N3CCOCC3)s2)c1,4.5µM*,0,?,-9%,-3,-28%
CCOC(=O)CC(=O)CSc1nc2ccccc2c(=O)n1-c1ccc(C(=O)N2CCOCC2)cc1,-10%,-9,-11%,13%,-14,9%
O=C(O)c1cccc(N/N=C/c2ccc(F)c(F)c2)c1,?,2,/,0%,/,/
COc1ccc(C(=O)COC(=O)C(CCCCN2C(=O)C3C4C=CC(C4)C3C2=O)N2C(=O)C3C4C=CC(C4)C3C2=O)cc1 (configuration not stated),10µM*,-1,-2%,-9%,5,5%
CC(=O)OCC(CO)OC(C)=O (configuration not stated) (tested in a mixture with another compound),/,/,/,9%,/,/
Cc1cccc(OCC(=O)Nc2ccc(S(=O)(=O)N3CCN(C)CC3)cc2)c1,15%,-8,0%,7%,?,10%
O=C(Nc1cccc2c1C(=O)NC2=O)c1ccc(S(=O)(=O)N2CCCC2)cc1,?,2,?,4%,-111*,-2%
CN(C)S(=O)(=O)c1cccc(NC(=S)NN=C(Cc2ccccc2)Cc2ccccc2)c1,?,1,-17%,-4%,1,-6%
Cc1cnc(CNc2cc(-c3cccnc3)ncn2)cn1,-9%,/,/,-3%,/,/
CCOC(=O)c1[nH]c(C)c(C(=O)NCc2ccccn2)c1C,0%,4,-7%,5%,-100*,2%
CCOc1c(N2CCOCC2)c(=O)c1=O,/,-7,/,-8%,/,/
COc1ccc(-c2nc3ccccc3n2Cc2ccccc2)cc1,?,-9,?,0%,?,-17%
COc1ccc(C(=O)CSc2[nH]c(=O)cc(C(F)(F)F)c2C#N)cc1,18µM*,-5,/,3%,/,/
SMILES,ALDH1A1 block,GLA inh pH 4.5,HPGD block,GLA spleen mod,PNC assembly inh,12-hLO inh
COc1cc(OC)cc(C(=O)NCCOc2ccccc2)c1,7%,4,-12%,2%,0,2%
N[C@@H](C(=O)O)c1ccc(C(=O)O)c(C(=O)O)c1,16%,0,0%,18%,/,3%
Cc1cc(C)cc(C(=O)N2CCCCCC2)c1,7%,4,16µM*,7%,0,5%
CCS(=O)(=O)Nc1ccc(-c2nnc(SCC(=O)c3cccc(OC)c3)o2)cc1,3.2µM*,4,?,3%,?,-7%
O=C(OCC#Cc1c(COC(=O)c2ccccc2)nnn1Cc1ccccc1)c1ccccc1,/,-2,/,-5%,/,/
Cn1c(CCNC(=O)c2ccco2)nc2cc(NC(=O)c3ccco3)ccc21,?,1,-16%,-8%,-6,4%
CC(C)(C)NC(=O)CSc1nnc(-c2ccccn2)n1Cc1ccccc1,/,4,/,1%,/,/
COC(=O)c1c(NC(=O)COC(=O)Cn2cnc3ccccc32)sc2c1CCCC2,14µM*,1,-20%,-4%,-29,-4%
O[C@@H](c1ccccc1)C1CCN(CCc2ccccc2)CC1,-3%,-2,0%,1%,/,-3%
COc1ccc(Cl)cc1Nc1cc(C)nc2nc(C)nn12,-3%,2,3.5µM*,4%,26,2%
CN(C)c1ccc(C(=S)NC2CCCCC2)cc1,3.5µM*,4,/,-22%,/,/
CCOc1ccc(Cc2nnc(N)s2)cc1OCC,24%,1,-5%,17%,-86*,1%
CNc1c(C(=O)O)ccc2c1C(=O)c1ccccc1C2=O,2%,0,-14%,1%,-11,2%
Cc1nn(C)cc1/C=N/O,5%,-12,-3%,-2%,2,0%
S=c1nc(-c2nc(=S)[nH]c3c2CCCCCCCCCC3)c2c([nH]1)CCCCCCCCCC2,0%[13.5 µM],/,-8%,/,/,1%[11.4 µM]
COC(=O)c1sc(NC(=O)CSc2nnnn2-c2cccc(OC)c2)nc1C,-2%,0,-15%,3%,31,-1%
COc1cccc([C@@H]2Oc3ccc(OC)cc3/C(=N/OC[C@@H](O)COCc3ccco3)[C@@H]2O)c1,-7%[13.5 µM],/,/,4%[17.5 µM],/,/
O=C(Nc1ccccc1)N1CCCC2(CCN(C(=O)c3cccc(F)c3)CC2)C1,-1%,/,-6%,-4%,/,5%
Cn1cnnc1SC1CCCCC1NS(=O)(=O)c1ccc(Cl)cc1 (configuration not stated),13µM*,-1,-3%,-3%,121,-3%
Cc1cccc(N2C(=O)CC(Sc3nc(-c4ccccc4)c4cc(Cl)ccc4n3)C2=O)c1 (configuration not stated),?,0,?,10%,-17,-4%
CCOc1ncccc1C(=O)Nc1ccc(F)c(Cl)c1,-8%,-1,/,-4%,/,/
Oc1ccc(O)c(-c2cnns2)c1,?,-8,1.4µM*,-18%,-20,-7%
S=C(Nc1ccc(Br)cc1Cl)Nn1cnnc1,7.9µM*,1,/,3%,/,/

# Screening results (PubChem BioAssay)
